An excerpt weighted towards active compounds, which were near 8.1% of everything screened.
ELG1 DNA repair: inhibitors of ELG1-dependent DNA repair in HEK293T cells; 330,000 compounds, 2.3% hits; Potency, µM (top dose mostly 46.1 µM), for the others: top-dose activity change, negative = inhibition, most hits filed as inhibitors; HEK293T ELG1-luciferase reporter, luminescence, 16 h; DNA damage induced by 5-fluorouridine; further: on the % scale 0 is the no-effect control and ±100 the full control effect; nearly all actives have a fitted effect of over 55% in size
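HEK293T cells expressing luciferase-tagged ELG1 (2,000/well) received 5-Fluorouridine plus compound or DMSO for 16 hr at 37 °C. Luciferase was read by ONE-Glo luminescence after 30 min at room temperature.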
KB-V1 MDR tox: KB-V1 MDR subline cytotoxicity. KB-V1 MDR cells viability, CellTiter-Glo, 72 h. 400,000 compounds, 3.4% hits. Potency, µM (series often up to 46.1 µM), hits mostly cytotoxic; further: on the % scale 0 is the no-effect control and ±100 the full control effect; nearly all actives have a fitted effect of over 60% in size
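Cells of the MDR subline KB-V1 are plated, dosed with compound at multiple concentrations, and incubated 72 h at 37 degrees C; CellTiter-Glo is then added and luminescence read after 10 min.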
MCF10A rereplic: DNA re-replication induction in MCF 10a cells. MCF 10A DNA re-replication, Hoechst nuclear intensity, 48 h. 350,000 compounds, 2.9% hits. Potency, µM (doses to about 46.1 µM), for inactives: at the highest dose activity, positive = re-replication, actives largely listed as activators; further: % of control where 0% means no effect; nearly all actives have a fitted effect of over 50% in size
KB-3-1 cytotox: KB-3-1 parental cell cytotoxicity. KB-3-1 viability, CellTiter-Glo ATP luminescence, 72 h. Potency, µM (highest dose often 46.1 µM), actives largely listed as cytotoxic. 400,000 compounds, 1.4% hits. AID 1347075; further: on the % scale 0 is the no-effect control and ±100 the full control effect; nearly all actives have a fitted effect of over 60% in size
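Screening of KB-3-1 cells (DMEM, 10% FBS, phenol-red free) ran from lowest to highest compound concentration; after 72 h at 37 °C viability was read luminescently and curves fitted.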
SW480 rerep: induces DNA re-replication in SW480 colon adenocarcinoma cells | SW480 DNA re-replication, Hoechst DNA content imaging, 48 h | Potency, µM (series often up to 46.1 µM), without a hit: at the top dose re-replication activation, hits mostly activators | 340,000 compounds, 1.8% hits; further: % of control where 0% means no effect; nearly all actives have a fitted effect of over 55% in size
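250 cells/well; 23 nL cpd via pin tool; 48 hr, 37 C, 5% CO2; Hoechst 40 min; imager read of total nuclear intensity, ex 405/em 500-530 nm.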
* = called active by the depositor; i = inactive; ? = inconclusive; · = no result given; [ ] = another dose, or the depositor's remark. The call rests on the fitted dose curve; in most records, active means well fitted curve in the direction sought with a large enough effect; inconclusive means small, poorly fitted or top-dose-only effect, or another doubt; inactive means no such curve, though single readings can be large; an effect the other way counts as inactive or inconclusive. Potency means the concentration at half of the fitted maximal effect.

SMILES	ELG1 DNA repair	KB-V1 MDR tox	MCF10A rereplic	KB-3-1 cytotox	SW480 rerep
COc1cccc(CCNC(=O)C2CCCN(c3ncnc4c3nc3n4CCCCC3)C2)c1OC (stereo not given)	7.3µM*	i	9%	i	?
Clc1nc(NCc2ccco2)c2[nH]cnc2n1	·	i	·	i	·
O=C(O)[C@@H]1CSCN1	·	·	2%	·	0%
Cc1c(Cl)cccc1NS(=O)(=O)c1ccc(-c2ccc(=O)[nH]n2)o1	0%	i	-9%	i	-2%
COc1ccc(-c2cnc3c(NC=O)cc(-c4cccc(NS(C)(=O)=O)c4)cn23)cc1OC	·	i	·	?	·
C=CC[C@@H](CC(=O)N(CCO)Cc1ccccc1)C(=O)N[C@@H](COC(=O)[C@H](CC=C)CC(=O)OC(C)(C)C)Cc1c[nH]c2ccccc12	?	i	14%	?	?
Cn1nc(-c2ccc(Cl)cc2)c2cc(C(=O)NCC3CCCO3)sc21 (stereo not given)	16µM*	i	?	?	?
COc1ccc(C(=O)Nc2ccc(N3CCOCC3)cc2)cc1OC	?	16µM*	13%	?	-3%
Fc1ccc(C2CC(c3cccs3)=NN2c2ccccc2)cc1 (stereo not given)	-4%	i	3.5µM*	i	?
CCOC(=O)c1cc(-c2ccc(C)cc2)n(CCC(=O)Nc2ccc(C(C)C)cc2)c1C	·	?	·	18µM*	·
CC(C)(C)NC(=O)C(c1ccc(C(F)(F)F)cc1)n1c(=O)c(-c2cc3ccccc3[nH]2)nc2ccccc21 (stereo not given)	·	i	·	i	·
O=[N+]([O-])c1ccc(COc2cccc(CNc3ccc(F)cc3)c2)cc1	13%	21µM*	18%	i	-2%
COC(=O)C1=C(C)NC(=O)CC1c1cc2c(cc1Br)OCO2 (stereo not given)	?	i	4%	i	-7%
Cn1cc(C(=O)N/N=C/C(Br)=C\c2ccccc2)ccc1=O	0%	i	?	i	18µM*
CC(=O)c1sc(N/N=C\c2ccccc2O)nc1C	?	i	16µM*	?	?
COc1ccc(CNC(=O)c2cn(Cc3ccccc3F)c(=O)s2)cc1	·	?	·	i	·
Cc1cc(C)cc(S(=O)(=O)c2cn(C)c3cc(N4CCN(C)CC4)c(F)cc3c2=O)c1	-3%	?	23µM*	i	-10%
COc1ccccc1[C@@H]1C(c2cccc(Cl)c2)=NN(c2ccccc2)[C@H]1C(=O)N1CCOC1=O	-10%	i	?	?	2.6µM*
Cc1ccc(NC(=O)Cc2ccccc2Cl)cc1S(=O)(=O)N(C)C	?	23µM*	?	?	15%
O=S(=O)(c1ccc(Cl)cc1)N1CCOCC1	·	i	·	i	·
CCOc1cc(C(=O)N2CC(=O)Nc3ccc(C)cc3C2c2ccccc2)cc(OCC)c1OCC (stereo not given)	·	?	·	i	·
COc1ccc(NC(=O)c2cc(C3CCCCN3S(=O)(=O)c3ccc(F)cc3F)on2)c(C)c1 (stereo not given)	·	i	·	i	·
CN(Cc1ccccc1)C(=O)c1ccc([N+](=O)[O-])o1	-11%	?	16µM*	i	6.5µM*
COc1cc(-c2nc(-c3ccccc3)c(-c3cccs3)[nH]2)cc(OC)c1OC	?	i	?	i	0%
COc1ccccc1/C=C/C(=O)Nc1cccc(S(=O)(=O)N2CCOCC2)c1	-19%	i	-4%	i	1%
SMILES	ELG1 DNA repair	KB-V1 MDR tox	MCF10A rereplic	KB-3-1 cytotox	SW480 rerep
O=C(CCN1C(=O)/C(=C\c2ccccc2Cl)SC1=S)N1CCN(c2ccccc2)CC1	8%	?	6.5µM*	?	-2%
CNC(=S)N1N=C(c2ccc(C)cc2)CC1c1ccc(Br)cc1 (stereo not given)	?	15µM*	8%	i	12%
O=C1c2ccccc2S(=O)(=O)c2cc(N3CCN(C(=O)c4ccccc4)CC3)ccc21	·	i	?	i	-57%[9.22 µM]
F[Si-2](F)(F)(F)(F)F	·	·	5%	·	4%
O=C(OCc1c(-c2ccccc2)ncc2ccccc12)c1cccc(Br)c1	9.2µM*	?	17%	i	-3%
O=C(Nc1cccc(S(=O)(=O)N2CCCCC2)c1)c1ccc(N2CCCC2=O)cc1	19%	?	-4%	i	-3%

Source: PubChem
